In PMC5540273 (PLoS ONE, 2017):

Assays:
Settings in all cases: concentration: 1 μM, replicates: in singlicate; n = 1
PFTK1 = system: T1, PFTK1
T1 construct: gene CDK14

PHKG1 = system: PHKG1
PHKG2 = system: PHKG2
PIK3C2B = system: PIK3C2B
PIK3C2G = system: PIK3C2G
PIK3CA = system: PIK3CA
PIK3CB = system: PIK3CB
PIK3CD = system: PIK3CD
PIK3CG = system: PIK3CG
PIK4CB = system: T2, PIK4CB
T2 construct: gene PI4KB
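Further: KINOMEscan kinase panel screen.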

Structure (SMILES) | %Inh (PFTK1) | %Inh (PHKG1) | %Inh (PHKG2) | %Inh (PIK3C2B) | %Inh (PIK3C2G) | %Inh (PIK3CA) | %Inh (PIK3CB) | %Inh (PIK3CD) | %Inh (PIK3CG) | %Inh (PIK4CB)
N#Cc1ccc(-c2cc(-c3c[nH]nc3-c3ccccn3)ccn2)cc1 [GW693028] | 19% | 0% | 0% | 0% | 0% | 0% | 0% | 0% | 0% | 0%
COc1cc2c(cc1OCCN1CCN(C)CC1)ncc1c3ccc(C#N)cc3[nH]c21 | 18% | 98.2% | 99.8% | 0% | 25% | 0% | 0% | 0% | 0% | 0%
Cn1ccc2ncnc(Oc3ccc(NC(=O)Nc4ccncc4)c(Cl)c3)c21 | 0% | 0% | 5% | 16% | 43% | 11% | 0% | 26% | 26% | 0%
CC(C)Oc1ccc2c(-c3ccnc(Nc4ccc(N5CCN(C)CC5)cc4)n3)cnn2n1 [GW696155] | 55% | 51% | 84% | 0% | 0% | 0% | 21% | 45% | 30% | 33%
